Measurements reported in ChEMBL document CHEMBL1961873, “Compounds: GSK PKIS; Assays: Nanosyn kinase panel” (2012).

Columns and labels:
[1] = target: Glycogen synthase kinase-3 beta (Homo sapiens) (UniProt P49841); settings: at 1 µM;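 also: reported values are mean percent inhibition of GSK3B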
[2] = target: Homeodomain-interacting protein kinase 1 (Homo sapiens) (UniProt Q86Z02); settings: at 0.1 µM
[3] = target: Homeodomain-interacting protein kinase 1 (Homo sapiens) (UniProt Q86Z02); settings: at 1 µM
[4] = target: T1, Homeodomain-interacting protein kinase 4 (Homo sapiens) (UniProt Q8NE63); settings: at 0.1 µM
T1 sequence (whole entry): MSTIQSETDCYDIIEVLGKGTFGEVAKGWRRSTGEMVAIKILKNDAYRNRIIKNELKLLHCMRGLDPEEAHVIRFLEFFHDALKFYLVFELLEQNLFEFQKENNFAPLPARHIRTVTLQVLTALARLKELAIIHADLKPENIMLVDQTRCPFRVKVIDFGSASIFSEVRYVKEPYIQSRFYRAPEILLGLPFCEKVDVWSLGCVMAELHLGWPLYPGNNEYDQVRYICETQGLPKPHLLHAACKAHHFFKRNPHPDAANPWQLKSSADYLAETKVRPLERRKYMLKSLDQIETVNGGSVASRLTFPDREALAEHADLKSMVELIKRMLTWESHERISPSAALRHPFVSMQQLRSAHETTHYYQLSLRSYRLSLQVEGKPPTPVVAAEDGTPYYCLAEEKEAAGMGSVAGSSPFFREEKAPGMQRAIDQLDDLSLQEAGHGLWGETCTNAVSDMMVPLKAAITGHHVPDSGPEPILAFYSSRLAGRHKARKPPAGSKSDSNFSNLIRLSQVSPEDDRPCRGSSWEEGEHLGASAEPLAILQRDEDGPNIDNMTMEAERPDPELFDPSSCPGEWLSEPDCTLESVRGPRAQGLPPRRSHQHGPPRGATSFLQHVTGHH

[5] = target: T1, Homeodomain-interacting protein kinase 4 (Homo sapiens); settings: at 1 µM
[6] = target: Mitogen-activated protein kinase 9 (Homo sapiens) (UniProt P45984); settings: at 0.1 µM
Sequence of Mitogen-activated protein kinase 9 (Homo sapiens) (P45984 whole entry, looked up): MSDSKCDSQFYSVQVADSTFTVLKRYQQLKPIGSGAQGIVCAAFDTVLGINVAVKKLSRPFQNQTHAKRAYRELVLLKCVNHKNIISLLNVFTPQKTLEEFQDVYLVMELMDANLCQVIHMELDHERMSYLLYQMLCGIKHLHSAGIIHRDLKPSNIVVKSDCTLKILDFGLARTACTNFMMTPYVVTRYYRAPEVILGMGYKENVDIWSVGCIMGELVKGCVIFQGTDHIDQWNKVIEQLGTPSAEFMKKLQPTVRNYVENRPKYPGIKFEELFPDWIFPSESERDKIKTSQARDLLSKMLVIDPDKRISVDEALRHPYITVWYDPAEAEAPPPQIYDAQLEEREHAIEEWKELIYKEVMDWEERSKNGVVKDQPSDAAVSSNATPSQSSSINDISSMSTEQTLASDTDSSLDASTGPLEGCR

[7] = target: Mitogen-activated protein kinase 9 (Homo sapiens) (UniProt P45984); settings: at 1 µM
[8] = target: Mitogen-activated protein kinase 1 (Homo sapiens) (UniProt P28482); settings: at 0.1 µM
Sequence of Mitogen-activated protein kinase 1 (Homo sapiens) (P28482 whole entry): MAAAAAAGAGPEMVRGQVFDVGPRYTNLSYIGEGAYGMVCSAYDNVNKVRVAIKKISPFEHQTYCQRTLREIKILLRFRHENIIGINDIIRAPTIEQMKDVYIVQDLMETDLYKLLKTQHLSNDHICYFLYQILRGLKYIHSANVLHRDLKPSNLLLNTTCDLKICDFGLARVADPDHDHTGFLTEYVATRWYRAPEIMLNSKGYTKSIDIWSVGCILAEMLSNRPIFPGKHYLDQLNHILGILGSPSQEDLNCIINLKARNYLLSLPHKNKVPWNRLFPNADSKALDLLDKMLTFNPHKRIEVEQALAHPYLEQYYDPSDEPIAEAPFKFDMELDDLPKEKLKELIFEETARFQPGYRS

[9] = target: Mitogen-activated protein kinase 1 (Homo sapiens) (UniProt P28482); settings: at 1 µM
[10] = target: Mitogen-activated protein kinase 3 (Homo sapiens) (UniProt P27361); settings: at 0.1 µM
Sequence of Mitogen-activated protein kinase 3 (Homo sapiens) (P27361 whole entry): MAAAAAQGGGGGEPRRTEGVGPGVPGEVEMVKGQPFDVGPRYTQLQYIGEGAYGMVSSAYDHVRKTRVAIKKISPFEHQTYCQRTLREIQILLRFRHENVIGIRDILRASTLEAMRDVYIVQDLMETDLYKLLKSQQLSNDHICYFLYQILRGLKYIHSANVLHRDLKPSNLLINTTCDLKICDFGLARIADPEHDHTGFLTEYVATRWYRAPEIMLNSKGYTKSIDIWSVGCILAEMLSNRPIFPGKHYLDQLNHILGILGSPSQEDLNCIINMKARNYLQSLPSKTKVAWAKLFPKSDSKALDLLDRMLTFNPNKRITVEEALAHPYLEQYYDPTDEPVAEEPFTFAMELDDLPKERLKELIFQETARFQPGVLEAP

[11] = target: Mitogen-activated protein kinase 3 (Homo sapiens) (UniProt P27361); settings: at 1 µM
[12] = target: SRSF protein kinase 3 (Homo sapiens) (UniProt Q9UPE1); settings: at 0.1 µM
Sequence of SRSF protein kinase 3 (Homo sapiens) (Q9UPE1 whole entry): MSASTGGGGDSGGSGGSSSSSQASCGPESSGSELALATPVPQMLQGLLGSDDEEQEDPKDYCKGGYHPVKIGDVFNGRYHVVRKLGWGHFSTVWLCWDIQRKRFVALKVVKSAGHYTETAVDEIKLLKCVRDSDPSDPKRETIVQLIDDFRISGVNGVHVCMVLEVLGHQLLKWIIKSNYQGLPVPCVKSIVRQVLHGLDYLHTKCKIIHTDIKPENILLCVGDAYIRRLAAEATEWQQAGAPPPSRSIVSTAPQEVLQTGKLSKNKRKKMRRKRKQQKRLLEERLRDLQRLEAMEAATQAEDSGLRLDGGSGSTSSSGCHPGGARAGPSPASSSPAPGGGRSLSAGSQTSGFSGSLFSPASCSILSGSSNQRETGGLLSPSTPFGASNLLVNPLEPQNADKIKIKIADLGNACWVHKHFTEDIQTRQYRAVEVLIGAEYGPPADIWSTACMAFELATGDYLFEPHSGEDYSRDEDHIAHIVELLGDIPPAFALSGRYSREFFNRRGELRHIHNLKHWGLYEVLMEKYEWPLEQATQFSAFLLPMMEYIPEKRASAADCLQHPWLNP

[13] = target: SRSF protein kinase 3 (Homo sapiens) (UniProt Q9UPE1); settings: at 1 µM
[14] = target: Mitogen-activated protein kinase 14 (Homo sapiens) (UniProt Q16539); settings: at 0.1 µM
Sequence of Mitogen-activated protein kinase 14 (Homo sapiens) (Q16539 whole entry): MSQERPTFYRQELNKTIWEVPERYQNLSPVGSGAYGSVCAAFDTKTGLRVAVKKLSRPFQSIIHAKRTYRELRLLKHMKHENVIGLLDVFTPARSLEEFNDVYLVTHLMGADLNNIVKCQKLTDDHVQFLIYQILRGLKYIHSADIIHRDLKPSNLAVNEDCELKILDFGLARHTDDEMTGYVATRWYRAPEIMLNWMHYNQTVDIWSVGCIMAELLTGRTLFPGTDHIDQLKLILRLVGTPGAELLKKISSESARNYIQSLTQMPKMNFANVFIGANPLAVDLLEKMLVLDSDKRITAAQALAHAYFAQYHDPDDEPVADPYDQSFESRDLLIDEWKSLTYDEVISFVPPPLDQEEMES

[15] = target: Mitogen-activated protein kinase 14 (Homo sapiens) (UniProt Q16539); settings: at 1 µM
[16] = target: Mitogen-activated protein kinase 11 (Homo sapiens) (UniProt Q15759); settings: at 0.1 µM
Sequence of Mitogen-activated protein kinase 11 (Homo sapiens) (Q15759 whole entry): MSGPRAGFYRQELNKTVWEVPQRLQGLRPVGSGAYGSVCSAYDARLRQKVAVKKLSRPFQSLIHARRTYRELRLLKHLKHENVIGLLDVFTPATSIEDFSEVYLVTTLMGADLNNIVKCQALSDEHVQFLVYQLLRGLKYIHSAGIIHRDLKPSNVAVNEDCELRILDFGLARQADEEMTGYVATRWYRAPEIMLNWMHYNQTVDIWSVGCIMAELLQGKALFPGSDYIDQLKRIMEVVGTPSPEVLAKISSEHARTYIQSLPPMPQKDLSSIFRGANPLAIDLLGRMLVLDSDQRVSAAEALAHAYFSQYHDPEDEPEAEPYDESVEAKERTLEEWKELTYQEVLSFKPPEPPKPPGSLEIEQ

[17] = target: Mitogen-activated protein kinase 11 (Homo sapiens) (UniProt Q15759); settings: at 1 µM
[18] = target: T2, Mitogen-activated protein kinase 13 (Homo sapiens) (UniProt O15264); settings: at 0.1 µM
T2 sequence (whole entry): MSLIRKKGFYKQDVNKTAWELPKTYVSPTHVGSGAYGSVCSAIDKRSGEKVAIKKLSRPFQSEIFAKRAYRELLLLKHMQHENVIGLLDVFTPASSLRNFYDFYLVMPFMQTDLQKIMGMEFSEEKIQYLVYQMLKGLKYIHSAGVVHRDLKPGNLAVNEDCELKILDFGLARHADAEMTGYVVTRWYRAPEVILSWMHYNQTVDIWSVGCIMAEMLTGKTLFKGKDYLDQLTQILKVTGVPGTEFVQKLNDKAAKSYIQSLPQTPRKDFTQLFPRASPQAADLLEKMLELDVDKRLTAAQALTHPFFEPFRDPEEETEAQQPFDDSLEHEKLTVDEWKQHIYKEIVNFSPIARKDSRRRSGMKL

[19] = target: T2, Mitogen-activated protein kinase 13 (Homo sapiens); settings: at 1 µM
[20] = target: T3, Mitogen-activated protein kinase 12 (Homo sapiens) (UniProt P53778); settings: at 0.1 µM
T3 sequence (whole entry): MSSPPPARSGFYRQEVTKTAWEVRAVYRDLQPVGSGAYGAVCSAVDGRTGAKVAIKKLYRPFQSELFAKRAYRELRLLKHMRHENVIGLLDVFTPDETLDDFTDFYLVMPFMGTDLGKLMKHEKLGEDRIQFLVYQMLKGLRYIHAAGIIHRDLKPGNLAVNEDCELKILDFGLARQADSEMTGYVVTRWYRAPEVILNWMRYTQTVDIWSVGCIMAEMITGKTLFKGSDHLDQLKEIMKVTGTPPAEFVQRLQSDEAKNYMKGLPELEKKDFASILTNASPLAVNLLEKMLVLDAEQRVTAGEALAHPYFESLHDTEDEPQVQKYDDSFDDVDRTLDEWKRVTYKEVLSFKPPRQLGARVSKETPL

Sequence of Homeodomain-interacting protein kinase 1 (Homo sapiens) (Q86Z02 whole entry, looked up): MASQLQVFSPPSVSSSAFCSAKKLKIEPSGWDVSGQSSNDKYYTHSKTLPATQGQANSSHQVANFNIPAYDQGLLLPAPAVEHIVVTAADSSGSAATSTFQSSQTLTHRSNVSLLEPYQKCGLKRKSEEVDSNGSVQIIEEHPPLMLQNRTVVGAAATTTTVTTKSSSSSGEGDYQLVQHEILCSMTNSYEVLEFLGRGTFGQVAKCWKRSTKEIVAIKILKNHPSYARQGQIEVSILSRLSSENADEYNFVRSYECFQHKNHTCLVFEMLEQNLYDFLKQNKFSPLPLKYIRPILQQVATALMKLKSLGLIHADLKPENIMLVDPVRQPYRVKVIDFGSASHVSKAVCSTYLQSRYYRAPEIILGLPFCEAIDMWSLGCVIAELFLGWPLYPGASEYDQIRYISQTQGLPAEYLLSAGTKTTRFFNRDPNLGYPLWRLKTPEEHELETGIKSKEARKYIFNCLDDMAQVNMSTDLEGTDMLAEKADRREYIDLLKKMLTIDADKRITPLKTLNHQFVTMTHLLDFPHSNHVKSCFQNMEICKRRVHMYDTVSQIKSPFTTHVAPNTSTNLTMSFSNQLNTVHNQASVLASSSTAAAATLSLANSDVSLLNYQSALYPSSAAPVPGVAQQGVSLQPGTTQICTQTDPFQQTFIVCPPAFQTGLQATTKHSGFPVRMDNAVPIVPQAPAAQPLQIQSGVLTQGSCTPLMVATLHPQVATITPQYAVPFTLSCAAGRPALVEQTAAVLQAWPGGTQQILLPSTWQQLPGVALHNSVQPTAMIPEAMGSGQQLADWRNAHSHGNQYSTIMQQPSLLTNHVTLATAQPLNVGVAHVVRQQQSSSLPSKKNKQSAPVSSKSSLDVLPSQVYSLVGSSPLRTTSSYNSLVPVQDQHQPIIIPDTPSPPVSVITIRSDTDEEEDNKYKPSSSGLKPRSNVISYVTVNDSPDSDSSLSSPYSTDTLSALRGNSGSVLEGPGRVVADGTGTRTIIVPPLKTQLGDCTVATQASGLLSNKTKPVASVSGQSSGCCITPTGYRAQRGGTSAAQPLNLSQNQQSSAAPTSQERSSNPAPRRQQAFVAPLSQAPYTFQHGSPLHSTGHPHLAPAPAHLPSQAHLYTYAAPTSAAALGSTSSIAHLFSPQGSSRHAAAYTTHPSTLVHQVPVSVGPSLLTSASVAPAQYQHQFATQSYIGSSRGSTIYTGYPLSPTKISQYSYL
Sequence of Glycogen synthase kinase-3 beta (Homo sapiens) (P49841 whole entry, looked up): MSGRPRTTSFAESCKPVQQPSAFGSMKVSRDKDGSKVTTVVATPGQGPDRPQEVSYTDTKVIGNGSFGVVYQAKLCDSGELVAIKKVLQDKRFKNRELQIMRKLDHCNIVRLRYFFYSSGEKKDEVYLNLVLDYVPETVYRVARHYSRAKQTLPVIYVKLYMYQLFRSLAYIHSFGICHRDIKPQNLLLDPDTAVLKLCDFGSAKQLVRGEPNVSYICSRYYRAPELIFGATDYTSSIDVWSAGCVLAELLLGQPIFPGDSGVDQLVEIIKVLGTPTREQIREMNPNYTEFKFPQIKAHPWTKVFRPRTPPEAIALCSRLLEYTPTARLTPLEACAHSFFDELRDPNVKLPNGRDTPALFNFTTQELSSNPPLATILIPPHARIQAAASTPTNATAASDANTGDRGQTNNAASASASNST

| SMILES | inhibition [1] | inhibition [2] | inhibition [3] | inhibition [4] | inhibition [5] | inhibition [6] | inhibition [7] | inhibition [8] | inhibition [9] | inhibition [10] | inhibition [11] | inhibition [12] | inhibition [13] | inhibition [14] | inhibition [15] | inhibition [16] | inhibition [17] | inhibition [18] | inhibition [19] | inhibition [20] |
| --- | --- | --- | --- | --- | --- | --- | --- | --- | --- | --- | --- | --- | --- | --- | --- | --- | --- | --- | --- | --- |
| COc1ccc(Nc2ncc(-c3ccccc3)o2)cc1OC | 33% | 8.4% | 28.6% | 3.61% | 22.6% | 2.69% | 8.77% | -0.07% | 1.54% | 1.12% | 1.29% | -1.82% | -2.17% | 4.31% | 5.01% | 1.96% | 4.99% | 0.77% | 2.02% | 4.1% |
| Cc1ccc(-c2cc3c(NC(=O)C4CC4)ncnc3o2)cc1 | 38.2% | 1.63% | 9.22% | 1.44% | 7.28% | 0.97% | 5.49% | 2.94% | 4.73% | 3% | 1.29% | 0.82% | 0.53% | 3.56% | 6.38% | 1.17% | 7.45% | 5.13% | 4.2% | 1.34% |
| COc1cc2c(cc1Nc1nc(Nc3cccc(F)c3C(N)=O)c3cc[nH]c3n1)N(C(=O)CN1CCN(C(C)C)CC1)CC2 | 3.89% | 0.07% | 21.8% | 3.33% | 15.4% | 3.04% | 18.2% | 2.66% | 7.45% | 2.64% | 3.92% | 4.88% | 0.53% | 5.02% | 6.81% | 2.96% | 3.23% | 0.14% | 2.89% | 1.49% |
| CN(c1ccc(NC(=O)NCCN2CCOCC2)cc1)c1ccnc(Nc2ccc(CS(C)(=O)=O)cc2)n1 | 5.02% | 2.62% | 5.06% | 6.23% | 31.9% | 1.5% | 3.59% | 5.07% | 8.36% | 4.06% | 3.72% | 0.77% | 2.7% | 0.79% | 5.83% | 4.13% | 6.58% | 1.11% | 3.21% | 0.47% |
